The values that follow come from PubChem BioAssay (NCI).

Where “and” joins values, the source holds several entries; their conditions need not be identical. Equal entries are not always repeated. The panel holds about 83,000 compounds, 20% with a hit somewhere; the sample as a whole holds those more often.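 A percent growth of 40 corresponds to 60% growth inhibition; 0 means no net growth; -100 means all cells died. Active threshold: below 10.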 Calls of active or inactive are those of the source.

What all share (test): NCI-60 one-dose screen, 48 h (100 = growth as untreated, 0 = no growth, -100 = all killed)
Experiment [1] relates to HCT-15 colon. Conditions: 10 µM unless noted.
The test system of experiment [2] is HT29 colon. The following applies: 10 µM unless noted.
For experiment [3], the system named is SNB-75 CNS. The following applies: 10 µM unless noted.
In experiment [4] the test system is SNB-19 CNS. Conditions: 10 µM unless noted.
The test system of experiment [5] is U251 CNS. The following applies: 10 µM unless noted.
The test system of experiment [6] is PC-3 prostate. Conditions: 10 µM unless noted.
The test system of experiment [7] is SK-MEL-5 melanoma. Conditions: 10 µM unless noted.
Experiment [8] has as its system UACC-62 melanoma.
Experiment [9] has as its system LOX IMVI melanoma. Conditions: 10 µM unless noted.
Experiment [10] concerns SK-MEL-28 melanoma. Conditions: 10 µM unless noted.
Experiment [11] deals with SK-MEL-2 melanoma. The following applies: 10 µM unless noted.
Experiment [12] deals with EKVX NSCLC. The following applies: 10 µM unless noted.
The test system of experiment [13] is SN12C renal. The following applies: 10 µM unless noted.
The test system of experiment [14] is UO-31 renal. The following applies: 10 µM unless noted.
Experiment [15] relates to TK-10 renal.
In experiment [16] the test system is ACHN renal. The following applies: 10 µM unless noted.
In experiment [17] the test system is CAKI-1 renal. Conditions: 10 µM unless noted.
The test system of experiment [18] is A498 renal. Conditions: 10 µM unless noted.
Experiment [19] concerns CCRF-CEM leukemia. The following applies: 10 µM unless noted.
Experiment [20] deals with MOLT-4 leukemia. Conditions: 10 µM unless noted.

On to `CCCCCc1cc[n+](CC(=O)c2ccccc2)cc1`, for which the growth in experiment [1] was 99.4% (inactive) and 103% (inactive); in experiment [2] it was 99.7% (inactive) and 105% (inactive); in [3] it was 92.6% (inactive); in [4], 93.4% (inactive) and 107% (inactive); in [5], 103% (inactive) and 105% (inactive); in experiment [6], 85.6% (inactive) and 91.1% (inactive). Moreover, the growth was 96% (inactive) and 89.5% (inactive) in experiment [7]; 98.7% (inactive) and 101% (inactive) in experiment [8] (10 µM unless noted); 93.8% (inactive) and 98.6% (inactive) in experiment [9]; 128% (inactive) and 109% (inactive) in experiment [10]; 101% (inactive) and 104% (inactive) in experiment [11]; 90.4% (inactive) in experiment [12]. Besides, the growth was 99.8% (inactive) and 103% (inactive) in [13]; 85.6% (inactive) and 91.3% (inactive) in experiment [14]; 120% (inactive) and 101% (inactive) in experiment [15] (10 µM unless noted); 102% (inactive) in [16]; 98.7% (inactive) in [17]; 87.5% (inactive) and 85.7% (inactive) in [18]. Also, the growth in experiment [19] was 92.2% (inactive) and 99.4% (inactive); in experiment [20], 104% (inactive) and 109% (inactive).
Take `CCOC(=O)C1=CC(=O)CC(C)(C)O1`: the growth in experiment [1] is 101% (inactive) and 103% (inactive); in experiment [2], 92.6% (inactive) and 101% (inactive); in experiment [3], 116% (inactive); in experiment [4] it was 104% (inactive) and 109% (inactive); in experiment [5] it was 104% (inactive) and 99.9% (inactive); in experiment [6], 88.7% (inactive) and 105% (inactive). Besides, the growth in experiment [7] was 112% (inactive); in [8] (10 µM unless noted) it was 104% (inactive) and 106% (inactive); in experiment [9], 103% (inactive) and 107% (inactive); in experiment [10] it was 119% (inactive) and 120% (inactive); in experiment [11], 114% (inactive); in [12], 104% (inactive) and 126% (inactive). Also, the growth is 110% (inactive) and 102% (inactive) in experiment [13]; 92.5% (inactive) and 101% (inactive) in [14]; 96.1% (inactive) and 107% (inactive) in [15] (10 µM unless noted); 102% (inactive) and 106% (inactive) in [16]; 99.7% (inactive) and 104% (inactive) in experiment [17]; 108% (inactive) and 105% (inactive) in [18]. Besides, the growth is 90% (inactive) and 104% (inactive) in experiment [19]; -47.2% (active) and 106% (inactive) in experiment [20].
With `COc1ccc2nccc(Cl)c2c1`, the growth was 109% (inactive) in experiment [1]; 104% (inactive) in experiment [2]; 91.1% (inactive) in experiment [3]; 103% (inactive) in experiment [4]; 97.6% (inactive) in [5]; 95.3% (inactive) in experiment [6]. The growth in [7] is 102% (inactive); in [8] (10 µM unless noted), 89.6% (inactive); in experiment [9], 97.9% (inactive); in [10], 110% (inactive); in experiment [11], 97.4% (inactive); in [12] it was 101% (inactive). The growth in experiment [13] is 98.7% (inactive); in experiment [14], 91.5% (inactive); in experiment [15] (10 µM unless noted), 103% (inactive); in experiment [16] it was 106% (inactive); in [17], 97.3% (inactive); in experiment [18], 95.1% (inactive). Moreover, the growth in experiment [19] was 109% (inactive); in experiment [20] it was 106% (inactive).
For `Cc1c(Cl)c(C)c(Cc2c(C)c(Cl)c(C)c(Cl)c2O)c(O)c1Cl`, the growth was 5.02% (active) in experiment [1]; 34% (inactive) in experiment [2]; 25% (inactive) in [3]; 10.6% (inactive) in experiment [4]; 8.95% (active) in [5]; 8.74% (active) in experiment [6]. Also, the growth in [7] was -69.7% (active); in experiment [8] (10 µM unless noted) it was 18.2% (inactive); in [9], 4.09% (active); in experiment [10], 26.1% (inactive); in [11], 1.72% (active); in experiment [12] it was 3.88% (active). Also, the growth in experiment [13] was 8.8% (active); in [14] it was 7.71% (active); in [15] (10 µM unless noted) it was 25.1% (inactive); in [16] it was 3.3% (active); in experiment [17] it was 4.14% (active); in experiment [18] it was -21.6% (active). In addition, the growth in [19] is 26.5% (inactive); in [20], 16.5% (inactive).
With `Nc1nc(=S)c2[nH]cnc2[nH]1`, the growth in [1] is 13% (inactive) and 12.5% (inactive); in experiment [2], 9.45% (active) and 8.24% (active); in experiment [3], 29.1% (inactive) and 26.5% (inactive); in experiment [4] it was 98.2% (inactive) and 102% (inactive); in [5], 47.2% (inactive) and 51% (inactive); in [6] it was 33.2% (inactive) and 32.1% (inactive). For the same molecule, the growth is -2% (active) and -29% (active) in [7]; -21.9% (active) in experiment [8] (10 µM); -67.7% (active) and -100% (active) in experiment [8] (250 µM); 8.31% (active) and 5.43% (active) in experiment [9]; 29% (inactive) in experiment [10]; 29.7% (inactive) and 42.5% (inactive) in experiment [11]. The growth was 44.6% (inactive) and 36.6% (inactive) in experiment [12]; 29.5% (inactive) and 29.9% (inactive) in experiment [13]; 16.4% (inactive) and 28.5% (inactive) in experiment [14]; 10.3% (inactive) and 31.3% (inactive) in [15] (10 µM); -17% (active) and -85.4% (active) in experiment [15] (250 µM); 18.7% (inactive) and 20.5% (inactive) in experiment [16]. The growth in experiment [17] was 4.02% (active) and 14.2% (inactive); in experiment [18], 32% (inactive); in experiment [19], 7.32% (active) and 0.0411% (active); in [20], 10.1% (inactive) and 0.426% (active).
In the case of `COCCCNC1=C(C#N)C(=O)NC(c2cccs2)S1` (configuration not stated), the growth in [1] was 98.2% (inactive); in experiment [2], 99.9% (inactive); in experiment [3], 83.2% (inactive); in experiment [4], 94.4% (inactive); in [5] it was 100% (inactive); in experiment [6], 100% (inactive). The growth is 95.3% (inactive) in experiment [7]; 91.7% (inactive) in [8] (10 µM unless noted); 105% (inactive) in [9]; 113% (inactive) in experiment [10]; 119% (inactive) in experiment [11]; 84% (inactive) in experiment [12]. Also, the growth in experiment [13] was 93% (inactive); in [14], 76.3% (inactive); in experiment [15] (10 µM unless noted) it was 92.5% (inactive); in experiment [16] it was 97.5% (inactive); in experiment [17], 92.7% (inactive); in [18], 133% (inactive). Also, the growth in [19] was 114% (inactive); in experiment [20], 172% (inactive).
